Measured values from PubChem BioAssay (NCATS).
Results filed as inconclusive are left out. Active and inactive are the calls of the source. Unless noted, the call rests on the fitted dose curve.

Tests used:
[1] = qHTS for Inhibitors of the Functional Ribonucleoprotein Complex (vRNP) of Lassa (LASV) Arenavirus: LASV Primary Screen - GLuc reporter signal (AID 1347082; calls by dose curve; tested in HEK293 reporter line; further: nearly all actives have a fitted effect of over 60% in size); settings: LASV minigenome vRNP, Gaussia luciferase reporter; series mostly up to 57.5 µM
[2] = qHTS for Inhibitors of the Functional Ribonucleoprotein Complex (vRNP) of Lassa (LASV) Arenavirus: Viability assay - alamar blue signal for LASV Primary Screen (AID 1347083; calls by dose curve; tested in HEK293 reporter line; further: nearly all actives have a fitted effect of over 80% in size); settings: cell viability, alamar blue fluorescence (LASV minigenome counter-screen); series mostly up to 57.5 µM
[3] = qHTS for Inhibitors of the Functional Ribonucleoprotein Complex (vRNP) of Lymphocytic Choriomeningitis Arenaviruses (LCMV): Viability assay - alamar blue signal for LCMV Primary Screen (AID 1347085; calls by dose curve; tested in HEK293 reporter line; further: nearly all actives have a fitted effect of over 80% in size); settings: alamar blue viability counter-screen, LCMV vRNP screen cells; series mostly up to 57.5 µM
[4] = target: Nucleoprotein (Lymphocytic choriomeningitis virus (strain Armstrong)) (UniProt P09992); experiment: qHTS for Inhibitors of the Functional Ribonucleoprotein Complex (vRNP) of Lymphocytic Choriomeningitis Arenaviruses (LCMV): LCMV Primary Screen - GLuc reporter signal (AID 1347086); settings: LCMV minigenome vRNP cell assay, Gaussia luciferase reporter; series mostly up to 57.5 µM; further: nearly all actives have a fitted effect of over 70% in size
On the % scale 0 is the no-effect control and ±100 the full control effect.

Nucleoprotein (Lymphocytic choriomeningitis virus (strain Armstrong)), sequence (P09992 whole entry, looked up): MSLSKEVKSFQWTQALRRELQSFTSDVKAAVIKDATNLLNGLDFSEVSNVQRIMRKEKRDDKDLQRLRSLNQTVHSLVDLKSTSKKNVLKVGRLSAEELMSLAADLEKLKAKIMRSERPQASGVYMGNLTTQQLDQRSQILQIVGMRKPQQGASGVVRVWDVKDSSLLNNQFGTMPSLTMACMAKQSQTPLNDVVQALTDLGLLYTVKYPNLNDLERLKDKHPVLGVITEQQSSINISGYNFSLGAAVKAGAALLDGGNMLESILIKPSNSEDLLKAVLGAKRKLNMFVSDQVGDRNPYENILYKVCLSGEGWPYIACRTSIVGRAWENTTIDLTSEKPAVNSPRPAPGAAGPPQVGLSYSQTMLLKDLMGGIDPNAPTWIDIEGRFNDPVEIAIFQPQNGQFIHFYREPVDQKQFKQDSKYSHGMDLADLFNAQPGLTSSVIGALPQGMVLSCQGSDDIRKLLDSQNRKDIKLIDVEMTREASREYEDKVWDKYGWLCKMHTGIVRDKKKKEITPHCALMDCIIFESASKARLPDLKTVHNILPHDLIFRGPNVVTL

C[N+]1(C)[C@@H]2CC(OC(=O)[C@H](CO)c3ccccc3)C[C@H]1[C@@H]1O[C@@H]12 (stereo partly specified)
inactive: Potency [1] | Potency [2] | Potency [3] | Potency [4]

O=P(O)(O)OCC(O)CO (stereo unspecified)
inactive: Potency [1] | Potency [2] | Potency [3] | Potency [4]

O=C(c1ccco1)N1CCNCC1
inactive: Potency [1] | Potency [2] | Potency [3] | Potency [4]

NC(=S)N/N=C/c1cccnc1
inactive: Potency [1] | Potency [2] | Potency [3] | Potency [4]

CC(=O)N(c1onc(C)c1C)S(=O)(=O)c1ccc(N)cc1
inactive: Potency [1] | Potency [2] | Potency [3] | Potency [4]

O=C(N/N=C/c1ccccc1O)c1ccncc1
inactive: Potency [1] | Potency [2] | Potency [3] | Potency [4]

CC(C)=CCC/C(C)=C/CC/C(C)=C/CCC(=O)OC/C=C(\C)CCC=C(C)C
inactive: Potency [1] | Potency [2] | Potency [3] | Potency [4]

CCOC(N)=O
inactive: Potency [1] | Potency [2] | Potency [3] | Potency [4]

Cn1c(=O)c2[nH]cnc2n(C)c1=O
inactive: Potency [1] | Potency [2] | Potency [3] | Potency [4]

COc1cc(NS(=O)(=O)c2ccc(N)cc2)nc(C)n1
inactive: Potency [1] | Potency [2] | Potency [3] | Potency [4]

COc1ccc(O)cc1
inactive: Potency [1] | Potency [2] | Potency [3] | Potency [4]

COc1ccc2cc([C@H](C)C(=O)O)ccc2c1
inactive: Potency [1] | Potency [2] | Potency [3] | Potency [4]

Cc1cc2nc3c(=O)[nH]c(=O)nc-3n(C[C@H](O)[C@H](O)[C@H](O)CO)c2cc1C
inactive: Potency [1] | Potency [2] | Potency [3] | Potency [4]

NC(=O)COCCN1CCN(C(c2ccccc2)c2ccc(Cl)cc2)CC1 (stereo unspecified)
inactive: Potency [1] | Potency [2] | Potency [3] | Potency [4]

Cc1ccc(Nc2nccc(N(C)c3ccc4c(C)n(C)nc4c3)n2)cc1S(N)(=O)=O
inactive: Potency [1] | Potency [2] | Potency [3] | Potency [4]

Cc1[nH]cnc1-c1ccc(Cl)cc1
inactive: Potency [1] | Potency [2] | Potency [3] | Potency [4]

Cc1ncc(CO)c(C=O)c1O
inactive: Potency [1] | Potency [2] | Potency [3] | Potency [4]

CC1CCN(CCCC(=O)c2ccc(F)cc2)CC1
inactive: Potency [1] | Potency [2] | Potency [3] | Potency [4]

C=C[C@H]1CN2CC[C@H]1C[C@H]2[C@H](O)c1ccnc2ccc(OC)cc12
inactive: Potency [1] | Potency [2] | Potency [3] | Potency [4]

Cc1cc(=O)n(-c2ccccc2)n1C
inactive: Potency [1] | Potency [2] | Potency [3] | Potency [4]

Cc1ccccc1OCC(O)CO (stereo unspecified)
inactive: Potency [1] | Potency [2] | Potency [3] | Potency [4]

O=C(O)Cc1cccc(-c2cc(CCCCCCc3ccc(O[C@H]4O[C@H](CO)[C@@H](O)[C@H](O)[C@@H]4O)c(-c4cccc(CC(=O)O)c4)c3)ccc2O[C@H]2O[C@H](CO)[C@@H](O)[C@H](O)[C@@H]2O)c1
inactive: activity change, negative = inhibition [1] 1.7% [at 0.757 µM] | activity change, negative = reduced viability [2] 10.5% [at 0.757 µM] | activity change, negative = lower viability [3] 2.8% [at 0.757 µM] | activity change, negative = inhibition [4] 2.06% [at 0.757 µM]

Cc1ncc([N+](=O)[O-])n1CC(O)CCl (stereo unspecified)
inactive: Potency [1] | Potency [2] | Potency [3] | Potency [4]

Cc1cc2c(cc1CC(=O)c1sccc1S(=O)(=O)Nc1onc(C)c1Cl)OCO2
inactive: Potency [1] | Potency [2] | Potency [3] | Potency [4]

CC(=O)Oc1ccc(C)cc1
inactive: Potency [1] | Potency [2] | Potency [3] | Potency [4]

CN(C)C(=O)Oc1ccc[n+](C)c1
inactive: Potency [1] | Potency [2] | Potency [3] | Potency [4]

C=CCN1CCc2nc(N)sc2CC1
inactive: Potency [1] | Potency [2] | Potency [3] | Potency [4]

CC(=O)OCC(=O)[C@@]1(O)CC[C@H]2[C@@H]3CCC4=CC(=O)C=C[C@]4(C)[C@@]3(F)[C@@H](O)C[C@@]21C
inactive: Potency [1] | Potency [2] | Potency [3] | Potency [4]

Cc1coc2ccccc2c1=O
inactive: Potency [1] | Potency [2] | Potency [3] | Potency [4]

NS(=O)(=O)c1cc(Cl)c(Cl)c(S(N)(=O)=O)c1
inactive: Potency [1] | Potency [2] | Potency [3] | Potency [4]

CC1(C)O[C@@H]2C[C@H]3[C@@H]4CCC5=CC(=O)C=C[C@]5(C)[C@@H]4[C@@H](O)C[C@]3(C)[C@]2(C(=O)CO)O1
inactive: Potency [1] | Potency [2] | Potency [3] | Potency [4]

CC(=O)OCC(=O)[C@@]1(O)CC[C@H]2[C@@H]3CCC4=CC(=O)CC[C@]4(C)[C@H]3C(=O)C[C@@]21C
inactive: Potency [1] | Potency [2] | Potency [3] | Potency [4]

O=c1[nH]c(=O)n([C@H]2CCCO2)cc1F
inactive: Potency [1] | Potency [2] | Potency [3] | Potency [4]

N=C(N)N1CCc2ccccc2C1
inactive: activity change, negative = inhibition [1] -8.85% [at 5.82 µM] | activity change, negative = reduced viability [2] -0.684% [at 5.82 µM] | activity change, negative = lower viability [3] -9.02% [at 5.82 µM] | activity change, negative = inhibition [4] -2.35% [at 5.82 µM]
